Measurements reported in PubChem BioAssay (EPA / NIEHS).
The source made the active and inactive calls. How the source made its calls: active means hit-call score of the fitted dose curve at least 0.9, where 1 is the maximum; inactive means score below 0.9.

Experiments:
Conditions in all cases: mRNA level, 48 h; actives raise or lower the signal
[1] = read-out: Tumor necrosis factor receptor superfamily member 6 (Homo sapiens) (UniProt P25445); assay: LTEA_HepaRG_FAS: Life Technologies and Expression Analysis (LTEA) Assay for Fas cell surface death receptor (FAS) using HepaRG (AID 2283447)
Method in brief: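 Differentiated human HepaRG cells, pre-cultured 48 h, were exposed in duplicate for 48 h to 8-point half-log concentrations (top 100 uM, 0.5% DMSO) in serum-free induction medium; FAS mRNA measured by qRT-PCR, normalized to ACTB/GAPDH/POLR2A, bidirectional fit versus DMSO.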

[2] = read-out: Fatty acid synthase (Homo sapiens) (UniProt P49327); assay: LTEA_HepaRG_FASN: Life Technologies and Expression Analysis (LTEA) Assay for Fatty Acid Synthase (FASN) using HepaRG (AID 2283448)
Method in brief: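 In human HepaRG cultures, 48 h chemical exposure (up to 100 uM, 0.5% DMSO) preceded TaqMan qRT-PCR of FASN.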

[3] = read-out: Cyclin D2 (CCND2), CCND2 (gene 894); assay: LTEA_HepaRG_CCND2: Life Technologies and Expression Analysis (LTEA) Assay for Cyclin D2 (CCND2) using HepaRG (AID 2283449);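 further: CCND2 transcript measured by TaqMan qRT-PCR and normalised to three housekeeping genes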
Method in brief: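 In this HepaRG study, an eight-point concentration series (max 100 uM, 0.5% DMSO) is applied for 48 h. CCND2 mRNA change is derived by qRT-PCR normalised to ACTB, GAPDH and POLR2A.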

[4] = read-out: Cyclin Dependent Kinase Inhibitor 1A (CDKN1A), CDKN1A (gene 1026); assay: LTEA_HepaRG_CDKN1A: Life Technologies and Expression Analysis (LTEA) Assay for Cyclin Dependent Kinase Inhibitor 1A (CDKN1A) using HepaRG (AID 2283450)
Method in brief: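 Differentiated HepaRG cells in serum-free induction medium, exposed 48 h in duplicate to eight half-log concentrations up to 100 uM in 0.5% DMSO. mRNA measured by TaqMan qRT-PCR, normalized to ACTB, GAPDH, POLR2A; bidirectional fit versus DMSO.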

[5] = read-out: Cyclin D1 (CCND1), CCND1 (gene 595); assay: LTEA_HepaRG_CCND1: Life Technologies and Expression Analysis (LTEA) Assay for Cyclin D1 (CCND1) using HepaRG (AID 2283451)
Method in brief: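 Differentiated HepaRG cells exposed 48 h in serum-free induction medium to eight half-log concentrations from 100 uM top, 0.5% DMSO, duplicates. CCND1 mRNA measured by Fluidigm TaqMan qRT-PCR, normalised to ACTB, GAPDH, POLR2A; bidirectional fit.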

[6] = read-out: catalase (CAT), CAT (gene 847); assay: LTEA_HepaRG_CAT: Life Technologies and Expression Analysis (LTEA) Assay for catalase (CAT) using HepaRG (AID 2283452);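 on AC50: TaqMan qRT-PCR signal normalized to ACTB GAPDH and POLR2A housekeeping genes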
Method in brief: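 Differentiated HepaRG cells in serum-free induction medium were dosed 48 h in duplicate, eight half-log concentrations from 100 uM in 0.5% DMSO. Transcript measured by TaqMan qRT-PCR, normalised to ACTB/GAPDH/POLR2A, fitted bidirectionally against DMSO.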

[7] = read-out: flavin-containing dimethylaniline monooxygenases 3 (FMO3), FMO3 (gene 2328); assay: LTEA_HepaRG_FMO3: Life Technologies and Expression Analysis (LTEA) Assay for flavin-containing dimethylaniline monooxygenases 3 (FMO3) using HepaRG (AID 2283453);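 on AC50: FMO3 transcript by TaqMan qRT-PCR normalized to ACTB GAPDH and POLR2A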
Method in brief: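 Eight-point concentration-response in serum-free HepaRG cultures (top 100 uM, 0.5% DMSO, 48 h). Read-out: FMO3 mRNA level normalized to three endogenous control genes, fitted bidirectionally versus vehicle.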

[8] = read-out: Cytochrome P450 (CYP1A1), CYP1A1 (gene 1543); assay: LTEA_HepaRG_CYP1A1: Life Technologies and Expression Analysis (LTEA) Assay for Cytochrome P450 (CYP1A1) using HepaRG (AID 2283454)
Method in brief: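 Differentiated human HepaRG cells, after 48 h plating, exposed in duplicate for 48 h in serum-free induction medium to 8 half-log concentrations up to 100 uM in 0.5% DMSO. CYP1A1 mRNA by qRT-PCR, normalized to ACTB/GAPDH/POLR2A; bidirectional fit versus DMSO.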

[9] = read-out: CFLAR gene, CFLAR (gene 8837); assay: LTEA_HepaRG_CFLAR: Life Technologies and Expression Analysis (LTEA) Assay for CFLAR gene using HepaRG (AID 2283455)
Method in brief: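 Gain- or loss-of-signal changes in CFLAR transcript were fitted bidirectionally relative to 0.5% DMSO. Cells (HepaRG, duplicate wells) were dosed for 48 h across eight half-log concentrations topping at 100 uM; quantitation by TaqMan qRT-PCR.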

[10] = read-out: Forkhead box O1 (FOXO1), FOXO1 (gene 2308); assay: LTEA_HepaRG_FOXO1: Life Technologies and Expression Analysis (LTEA) Assay for Forkhead box O1 (FOXO1) using HepaRG (AID 2283456)
Method in brief: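 Using one lot of HepaRG hepatic cells kept in 0.5% DMSO, the team applied test chemicals in duplicate, half-log dilutions from 100 uM, for 48 h. Expression, normalised to ACTB/GAPDH/POLR2A, was compared with vehicle in either direction.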

[11] = read-out: growth arrest and DNA damage 45 (GADD45A), GADD45A (gene 1647); assay: LTEA_HepaRG_GADD45A: Life Technologies and Expression Analysis (LTEA) Assay for growth arrest and DNA damage 45 (GADD45A) using HepaRG (AID 2283458)
Method in brief: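 Eight-point concentration-response in HepaRG cells: 48 h chemical exposure, 0.5% DMSO vehicle, top dose 100 uM. Normalized qRT-PCR mRNA readout with bidirectional fitting relative to DMSO.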

[12] = read-out: Forkhead box O3 (FOXO3), FOXO3 (gene 2309); assay: LTEA_HepaRG_FOXO3: Life Technologies and Expression Analysis (LTEA) Assay for Forkhead box O3 (FOXO3) using HepaRG (AID 2283459)
Method in brief: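 Gene-expression endpoint: FOXO3 transcript level by qRT-PCR in HepaRG cultures treated 48 h with chemicals up to 100 uM (half-log, 0.5% DMSO vehicle).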

[13] = read-out: ABC Transporter (ABCB1), ABCB1 (gene 5243); assay: LTEA_HepaRG_ABCB1: Life Technologies and Expression Analysis (LTEA) Assay for ABC Transporter (ABCB1) using HepaRG (AID 2283460)
Method in brief: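 Human liver HepaRG line treated 48 h with up to 100 uM compound (eight half-log points, 0.5% DMSO); ABCB1 mRNA change fitted bidirectionally against DMSO controls.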

[14] = read-out: growth arrest and DNA damage 45 (GADD45B), GADD45B (gene 4616); assay: LTEA_HepaRG_GADD45B: Life Technologies and Expression Analysis (LTEA) Assay for growth arrest and DNA damage 45 (GADD45B) using HepaRG (AID 2283461)
Method in brief: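 Differentiated human HepaRG cells in serum-free induction medium exposed 48 h in duplicate to eight concentrations, top 100 uM, half-log steps, 0.5% DMSO. GADD45B mRNA by TaqMan qRT-PCR, normalized to ACTB, GAPDH, POLR2A; bidirectional fit versus DMSO.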

[15] = read-out: ABC Transporter (ABCC3), ABCC3 (gene 8714); assay: LTEA_HepaRG_ABCC3: Life Technologies and Expression Analysis (LTEA) Assay for ABC Transporter (ABCC3) using HepaRG (AID 2283462)
Method in brief: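 Differentiated human HepaRG cells exposed 48 h in serum-free induction medium, 0.5% DMSO vehicle, 8-point half-log series to 100 uM in duplicate. ABCC3 mRNA by qRT-PCR, normalised to ACTB, GAPDH, POLR2A; bidirectional fit vs DMSO.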

Measured: AC50

Sequence of Fatty acid synthase (Homo sapiens) (P49327 whole entry, looked up): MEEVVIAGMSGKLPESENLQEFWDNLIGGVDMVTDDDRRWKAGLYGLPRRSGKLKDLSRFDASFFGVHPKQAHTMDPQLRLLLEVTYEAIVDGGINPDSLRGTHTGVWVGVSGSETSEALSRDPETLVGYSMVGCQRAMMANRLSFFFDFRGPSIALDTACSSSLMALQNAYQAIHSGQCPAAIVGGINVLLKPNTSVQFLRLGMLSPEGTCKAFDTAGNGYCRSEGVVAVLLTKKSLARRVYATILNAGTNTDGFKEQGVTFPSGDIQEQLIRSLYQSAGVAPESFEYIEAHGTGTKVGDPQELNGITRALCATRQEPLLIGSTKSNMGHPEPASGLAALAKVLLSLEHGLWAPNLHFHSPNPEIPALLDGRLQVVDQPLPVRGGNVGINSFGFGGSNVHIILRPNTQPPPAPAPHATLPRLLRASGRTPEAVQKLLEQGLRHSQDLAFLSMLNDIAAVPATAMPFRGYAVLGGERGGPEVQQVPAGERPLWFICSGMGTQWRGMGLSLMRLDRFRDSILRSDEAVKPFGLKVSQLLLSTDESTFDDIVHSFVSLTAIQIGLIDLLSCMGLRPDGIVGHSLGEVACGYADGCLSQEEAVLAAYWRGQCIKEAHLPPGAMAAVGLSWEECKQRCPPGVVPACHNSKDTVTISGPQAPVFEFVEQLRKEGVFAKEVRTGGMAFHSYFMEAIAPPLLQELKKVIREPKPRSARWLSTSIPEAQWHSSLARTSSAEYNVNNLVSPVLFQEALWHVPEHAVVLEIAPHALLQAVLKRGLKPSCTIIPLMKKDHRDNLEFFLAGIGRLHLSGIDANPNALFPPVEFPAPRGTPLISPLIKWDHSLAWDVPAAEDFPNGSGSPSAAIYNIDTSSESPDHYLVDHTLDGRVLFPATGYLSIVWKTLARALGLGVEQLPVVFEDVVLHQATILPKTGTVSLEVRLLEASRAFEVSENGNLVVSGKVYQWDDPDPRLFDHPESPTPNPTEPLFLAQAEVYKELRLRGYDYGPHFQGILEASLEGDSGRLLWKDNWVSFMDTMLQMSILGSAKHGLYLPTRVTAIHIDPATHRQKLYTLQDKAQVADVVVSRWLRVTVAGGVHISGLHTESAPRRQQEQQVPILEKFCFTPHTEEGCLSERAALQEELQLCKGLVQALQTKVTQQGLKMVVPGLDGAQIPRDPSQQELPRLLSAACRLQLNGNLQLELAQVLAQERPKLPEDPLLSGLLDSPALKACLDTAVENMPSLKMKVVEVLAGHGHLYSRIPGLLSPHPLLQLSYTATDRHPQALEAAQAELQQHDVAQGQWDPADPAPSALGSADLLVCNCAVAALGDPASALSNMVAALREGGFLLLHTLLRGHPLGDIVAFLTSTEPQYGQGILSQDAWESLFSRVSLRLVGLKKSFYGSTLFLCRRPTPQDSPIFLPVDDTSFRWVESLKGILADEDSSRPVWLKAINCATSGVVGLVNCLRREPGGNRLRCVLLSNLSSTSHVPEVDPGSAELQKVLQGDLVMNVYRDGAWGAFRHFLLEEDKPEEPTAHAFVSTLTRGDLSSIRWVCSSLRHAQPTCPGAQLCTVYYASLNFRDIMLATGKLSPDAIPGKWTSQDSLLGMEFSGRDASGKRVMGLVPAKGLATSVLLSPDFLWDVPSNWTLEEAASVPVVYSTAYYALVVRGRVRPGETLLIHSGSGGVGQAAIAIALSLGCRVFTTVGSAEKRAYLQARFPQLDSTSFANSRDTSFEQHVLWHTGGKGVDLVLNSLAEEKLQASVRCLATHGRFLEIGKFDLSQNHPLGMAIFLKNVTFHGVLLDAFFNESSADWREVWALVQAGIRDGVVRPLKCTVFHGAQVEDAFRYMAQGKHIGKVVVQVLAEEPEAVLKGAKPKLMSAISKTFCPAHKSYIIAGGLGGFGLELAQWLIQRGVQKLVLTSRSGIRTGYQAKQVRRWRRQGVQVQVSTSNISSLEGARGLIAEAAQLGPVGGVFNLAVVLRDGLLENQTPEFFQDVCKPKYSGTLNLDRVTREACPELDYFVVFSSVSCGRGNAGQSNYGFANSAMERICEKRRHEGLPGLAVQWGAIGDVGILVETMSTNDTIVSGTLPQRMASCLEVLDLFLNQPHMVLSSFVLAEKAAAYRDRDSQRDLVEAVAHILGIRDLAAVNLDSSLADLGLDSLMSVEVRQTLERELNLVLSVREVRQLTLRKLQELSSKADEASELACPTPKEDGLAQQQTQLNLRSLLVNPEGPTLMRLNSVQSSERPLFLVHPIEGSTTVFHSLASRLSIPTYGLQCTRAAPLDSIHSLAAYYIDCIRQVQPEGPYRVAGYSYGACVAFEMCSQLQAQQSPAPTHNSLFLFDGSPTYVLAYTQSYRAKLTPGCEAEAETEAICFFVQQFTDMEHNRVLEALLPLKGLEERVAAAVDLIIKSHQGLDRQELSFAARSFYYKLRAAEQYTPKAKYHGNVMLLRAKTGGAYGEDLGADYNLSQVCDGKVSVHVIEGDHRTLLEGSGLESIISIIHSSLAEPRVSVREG

CN(C)N=O
inactive: [1] | [2] | [3] | [4] | [5] | [6] | [7] | [8] | [9] | [10] | [11] | [12] | [13] | [14] | [15]

C=C(C)C(=O)[O][Sn]([CH2]CCC)([CH2]CCC)[CH2]CCC
active: [7] 74.9 µM | [8] 2.87 µM | [9] 4.03 µM | [10] 1.98 µM | [11] 0.314 µM | [13] 3.08 µM | [15] 3.06 µM
inactive: [2] | [3] | [4] | [5] | [6] | [12] | [14]

CCC(C)(C)c1ccc(O)c(C(C)(C)CC)c1
inactive: [1] | [2] | [3] | [4] | [5] | [6] | [7] | [9] | [10] | [11] | [12] | [13] | [14] | [15]
active: [8] 74 µM

CC(C)(C)CC(C)(C)c1ccc(O)cc1
inactive: [1] | [2] | [4] | [5] | [7] | [9] | [10] | [12] | [13] | [14] | [15]
active: [6] 2.44 µM | [8] 81.5 µM | [11] 81.5 µM
